# In the library only some 2.3% were active in any assay of this set; here they are far more common.
# m5-HT2A agonist: mouse Htr2a agonists via beta-arrestin recruitment, primary screen, cell-based, luminescence | CHO-K1 mHTR2A beta-arrestin complementation; percent of 30 µM serotonin response | hit rate 0.66% among 360,000 | 5-hydroxytryptamine receptor 2A (Mus musculus), P35363 | activation, % at 7.6 µM | AID 624169, 2012;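 active means activation above a run cutoff, the mean activation of all tested compounds plus 3 SD, cut at about 14% in these data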;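 further: 0% = plate median of compound wells and 100% = 30 µM serotonin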
# Granule exo inh: LAMP-1 surface exposure blockers, TALL-104 cells – cell-based, flow cytometry, MLPCN library, primary screen | TALL-104 LAMP-1 surface exposure; cells stimulated with thapsigargin and PMA | inhibition, % at 10 µM | hit rate 0.66% among 360,000 | AID 651702, 2012;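 active means inhibition above about 55%, limit read from the data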
# ABHD5 PLIN5 PPI: ABHD5-PLIN5 interaction inhibitors, primary screen, cell lysate, split luciferase complementation, luminescence; hit rate 0.78% among 360,000; Split G. princeps luciferase complementation, 4 h; Perilipin-5 (Homo sapiens) + 1-acylglycerol-3-phosphate O-acyltransferase ABHD5 (Homo …; inhibition, % at 4 µM;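 active means inhibition above the mean inhibition across every tested compound plus 3 SD, cut at about 22% in these data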;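 further: 0% = DMSO only wells and the 100% control is not disclosed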
# Beta2AR agonist: beta2AR agonists driving receptor internalization, primary screen, cell-based, FAP fluorogen, flow cytometry. Beta-2 adrenergic receptor (Homo sapiens), P07550. Am2.2-beta2AR cells. response, % (no concentration beside the values). hit rate 0.43% among 340,000. AID 504454, 2011;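 active means response above a set limit, near 3 SD of response in nonfluorescent compounds, cut at about 42% in these data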
# NTR1 ag: agonists of human NTR1, primary screen, imaging, U2OS cells, beta-arrestin-GFP, high content | NTR1-U2OS beta-arrestin-GFP spot imaging, agonist mode | Neurotensin receptor type 1 (Homo sapiens), P30989 | hit rate 0.17% among 330,000 | AID 493036, 2011 | activation, % at 20 µM;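 active means activation at or above 40% of the spot to cytoplasm intensity ratio, with at least 20 cells analyzed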;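 further: 0% = DMSO without peptide and 100% = 100 nM NTR1 peptide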
# Target sequence (P30989 whole entry, looked up): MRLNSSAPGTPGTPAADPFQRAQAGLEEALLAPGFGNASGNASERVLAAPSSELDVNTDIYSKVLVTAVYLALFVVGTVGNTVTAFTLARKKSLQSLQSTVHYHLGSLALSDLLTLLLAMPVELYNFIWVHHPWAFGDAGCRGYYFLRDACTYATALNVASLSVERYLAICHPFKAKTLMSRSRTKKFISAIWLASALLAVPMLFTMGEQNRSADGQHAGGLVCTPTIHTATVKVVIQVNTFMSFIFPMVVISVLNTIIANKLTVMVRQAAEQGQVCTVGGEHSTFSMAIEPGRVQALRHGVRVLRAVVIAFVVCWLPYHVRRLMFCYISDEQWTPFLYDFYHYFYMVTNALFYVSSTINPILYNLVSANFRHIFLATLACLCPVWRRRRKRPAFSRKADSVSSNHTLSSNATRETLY
# B2AR ag CP1: beta2AR agonists via receptor internalization, confirmation, cell-based, FAP fluorogen, flow cytometry, single point, cherry pick 1. hit rate 25% among 1,100. shares compounds with Beta2AR agonist. AID 540358, 2011. percent response (surface receptor), % at 10 µM. Am2.2-beta2AR cells, FAP surface receptor; active compounds read low;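 active means surface receptor percent response at or below 58%, roughly 3 SD from nonfluorescent compounds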
# B2AR FAP counter: fluorescence artifact in beta-2AR agonist FAP counterscreen | shares compounds with Beta2AR agonist | 1,100 tested, under 10 active | calls only at 10 µM | Am2.2 cells, FAP fluorogen flow cytometry; active compounds read low;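 active means percent response below a set limit in fluorescence channel 1 and below 50% in channel 8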
# The depositor's hits bear a star; i = inactive; x = no result shown.
SMILES,m5-HT2A agonist,Granule exo inh,ABHD5 PLIN5 PPI,Beta2AR agonist,NTR1 ag,B2AR ag CP1,B2AR FAP counter
CCC(CC)C(=O)Nc1cc(OC)c(OC)cc1C(=O)O,5,-2,3,92*,-3,99,i
CN(C(=O)c1ccc(NC(=O)Cc2cccc(NC(=O)C3CCN(C(=O)C4CC4)CC3)c2)cc1)C1CC1,12,-2,2,-6,x,117,i
c1ccc(-c2nnc(SCc3nc4ccccc4[nH]3)n2Cc2ccco2)cc1,-3,-2,7,-12,1,138,i
c1ccc(N=C2SCCCS2)cc1,3,0,1,x,x,x,x
CCOC(=O)N1CCN(C(=O)CN(C)S(=O)(=O)c2ccc(Cl)cc2)CC1,4,-17,7,82*,1,15*,i
CC(C)(C)OC(=O)NCCCC[C@@H](C(=O)N1CCN(C(=O)OC(C)(C)C)CC1)n1cc(CCC(=O)O)nn1,-6,-3,-1,2,-1,x,x
C=CCn1c(SCC(=O)Nc2c(C)n(C)n(-c3ccccc3)c2=O)nc2scc(-c3ccccc3)c2c1=O,-2,26,16,0,0,x,x
CNC[C@@H](Cc1ccccc1)NC[C@@H](CC1CCCCC1)NCCCc1ccccc1,0,7,13,26,8,x,x
COc1cc2c(cc1OC)CN(C(=S)Nc1ccc(C)cc1C)CC2,1,1,4,3,0,x,x
c1ccc(CNc2nc(-c3cccnc3)nc3ccccc23)cc1,-8,8,6,-11,2,174,i
CC(C)(C)OC(=O)N1CC2(CCCCC2)CC1Cc1ccc(C(F)(F)F)cc1 (stereo not drawn),1,-1,-9,x,x,100,i
COc1ccc(OC)c(S(=O)(=O)N(C)CC(=O)N2CCN(c3ccc(F)cc3)CC2)c1,-8,1,-2,-16,-1,100,i
Cc1cccc2sc(NC(=O)CN(C)S(=O)(=O)c3ccc(Br)s3)nc12,2,0,-5,51*,10,109,i
N=C1C(c2ccccc2)=C(O)CN1CCO,6,-7,6,-9,-2,x,x
COc1ccc(S(=O)(=O)N(CCc2ccccc2)CC(=O)O)cc1,4,3,-1,51*,0,102,i
C=C(C(=O)c1ccccc1)C(c1ccccc1)C(C)C(=O)c1ccccc1 (stereo not drawn),0,9,3,4,7,x,x
CC(NCCC(c1ccccc1)c1ccccc1)c1ccccc1 (stereo not drawn),-3,4,1,25,10,84,i
CC(=O)c1cccc(N=c2scc(-c3ccc(S(=O)(=O)N4CCOCC4)cc3)n2CCO)c1,2,13,-4,104*,3,117,i
Nc1c(Cl)cnn(-c2ccccc2)c1=O,0,-15,0,-5,-1,112,i
CC(C)(C)c1ccc(/C=C/C(=O)Nc2ccncc2)cc1,9,3,-8,10,6,x,x
CC(=O)Nc1ccc(C(=O)COC(=O)c2ccco2)c(F)c1,-10,1,-3,16,-2,x,x
OC(CNCC1CCCO1)Cn1c2ccccc2c2ccccc21 (stereo not drawn),-2,2,7,3,0,x,x
O=C(NCC(c1cccs1)N1CCOCC1)c1ccccc1NS(=O)(=O)c1ccc(Cl)c([N+](=O)[O-])c1 (stereo not drawn),9,0,-6,63*,10,94,i
COc1cccc(OC)c1C(=O)Nc1ccc(NC(=O)c2ccco2)cc1,2,1,-3,-10,-2,99,i
CCOc1cc(-c2nc3ccccn3c2NCC2CCCO2)ccc1O (stereo not drawn),10,-1,2,20,3,30*,i
SMILES,m5-HT2A agonist,Granule exo inh,ABHD5 PLIN5 PPI,Beta2AR agonist,NTR1 ag,B2AR ag CP1,B2AR FAP counter
CC(C)n1ncc2c(C(=O)NCC(=O)Nc3ccccc3Br)cc(C3CC3)nc21,-4,-10,-2,3,1,x,x
Cc1ccc(-c2csc3nc(C)n(N)c(=O)c23)o1,2,-2,5,-2,1,x,x
Cc1cc(C)c2c(N)c(-c3nnc(SCc4ccc(Cl)cc4)n3C)sc2n1,-1,2,2,111*,2,21*,i
CC(C)Oc1cccc(C(=O)Nc2ccc(NC(=O)c3ccco3)cc2)c1,-3,1,0,-10,2,148,i
CCOc1ccc2oc(C(=O)NCC(C)(C)CN(C)C)c(C)c2c1,-6,0,9,55*,-1,103,i
Fc1cc(F)cc(Nc2nc(Cl)nc(NC3CCCC3)n2)c1,8,8,-15,11,35,x,x
Brc1ccc(-c2nnc(Cc3ccccc3)o2)cc1,4,-5,-7,-14,0,133,i
O=C(NC1CCCCCC1)c1ccc(=O)n(Cc2ccccc2)n1,-2,6,0,-1,0,x,x
S=C1NC2=C(CCC/C2=C\c2ccccc2)C(c2ccccc2)N1 (stereo not drawn),-1,-4,-6,-2,0,x,x
Fc1ccc(CNc2nc(-c3cccnc3)nc3ccccc23)cc1,3,6,-4,-18,6,161,i
CCC(C)(C)NC(=O)C(c1ccc(OC)cc1)N(Cc1ccccc1)C(=O)CCC(=O)Nc1cc(C)on1 (stereo not drawn),0,4,0,62*,3,109,i
CC(C)c1nc2sc3c(NCc4ccccc4)ncnc3c2c2c1COC(C)(C)C2,1,3,-3,2,4,114,i
CCOC(=O)Cn1nc(C)n(-c2ccc(F)cc2)c1=O,7,9,3,-3,0,x,x
COc1ccc(Cl)cc1NS(=O)(=O)N1CCOCC1,-1,-2,-2,50*,1,119,i
COCc1nnc(NC(=O)C(C)C)s1,-4,4,-10,53*,0,95,i
CC(C)c1nc(SCC(=O)Nc2ccc(C(=O)O)cc2)c2c3c(sc2n1)CCCC3,6,6,3,-13,1,x,x
COc1ccc(C(=O)c2[nH]c(N)c(C(=O)NCCc3c[nH]c4ccccc34)c2-c2ccc(Cl)c(F)c2)cc1,6,9,-5,x,x,x,x
